Source: the supplement of paper PMC11732987, “Enantioselective OTUD7B fragment discovery through chemoproteomics screening and high-throughput optimisation” (Communications Chemistry, 2025)

Assays:
Experiment in all cases: log2 ratio of Biotin-Ahx-Ub-VS probe labelling (fragment/DMSO); higher = less target engagement (more negative = stronger competition), active = hit call of the paper (q ≤ 0.05, log2 ratio ≤ -1)
Details in all cases: compound concentration: 200 uM; treatment time: 3 h
[1] = target: T1, ALG13 (UniProt Q9NP73)
T1 sequence (whole entry): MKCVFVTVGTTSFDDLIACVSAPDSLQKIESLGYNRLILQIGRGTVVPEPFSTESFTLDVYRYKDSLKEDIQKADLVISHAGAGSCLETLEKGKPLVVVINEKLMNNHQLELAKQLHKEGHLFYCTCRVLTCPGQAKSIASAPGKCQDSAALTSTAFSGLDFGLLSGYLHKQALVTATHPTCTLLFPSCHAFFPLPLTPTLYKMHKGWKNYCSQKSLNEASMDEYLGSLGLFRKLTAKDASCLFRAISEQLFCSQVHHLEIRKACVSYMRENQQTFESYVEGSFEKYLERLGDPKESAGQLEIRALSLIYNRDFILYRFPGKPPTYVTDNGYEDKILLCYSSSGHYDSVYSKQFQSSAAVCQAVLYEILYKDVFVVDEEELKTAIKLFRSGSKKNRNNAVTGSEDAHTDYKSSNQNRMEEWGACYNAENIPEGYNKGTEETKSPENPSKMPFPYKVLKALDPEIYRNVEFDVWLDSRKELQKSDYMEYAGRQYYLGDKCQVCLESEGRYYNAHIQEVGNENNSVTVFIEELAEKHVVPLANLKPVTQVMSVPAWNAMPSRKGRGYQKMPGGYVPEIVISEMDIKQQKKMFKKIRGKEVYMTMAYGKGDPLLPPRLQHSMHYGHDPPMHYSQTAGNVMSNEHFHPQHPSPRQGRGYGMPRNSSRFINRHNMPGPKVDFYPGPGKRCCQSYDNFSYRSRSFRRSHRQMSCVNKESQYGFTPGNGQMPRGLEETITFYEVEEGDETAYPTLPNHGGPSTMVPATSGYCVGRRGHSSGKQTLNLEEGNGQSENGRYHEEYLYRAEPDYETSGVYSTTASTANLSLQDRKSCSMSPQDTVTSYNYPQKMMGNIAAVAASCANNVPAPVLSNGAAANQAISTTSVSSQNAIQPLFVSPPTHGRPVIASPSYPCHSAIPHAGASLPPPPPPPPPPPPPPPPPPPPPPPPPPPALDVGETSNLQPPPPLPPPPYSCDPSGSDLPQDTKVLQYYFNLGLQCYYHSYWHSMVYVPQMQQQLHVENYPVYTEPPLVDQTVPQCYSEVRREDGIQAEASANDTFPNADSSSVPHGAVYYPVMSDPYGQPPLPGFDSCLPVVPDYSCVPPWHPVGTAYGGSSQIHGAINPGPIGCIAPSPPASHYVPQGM
Procedure, shortened: (§1)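 Fragment (200 µM) or vehicle was incubated for 3 h with triplicate HEK293T lysate samples of 495 µg, which were then treated with Biotin-Ahx-Ub-VS at 0.5 µM final for 1 h. Labelled DUBs were enriched on NeutrAvidin, digested with LysC and trypsin, and analysed by diaPASEF LC-MS/MS. Values are average log2 fragment/vehicle ratios from an unpaired t-test on global-median-normalised Spectronaut label-free quantities, using proteins with ≥2 unique peptides.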

[2] = target: ATXN3 (UniProt P54252)
Chain of ATXN3 (P54252 whole entry): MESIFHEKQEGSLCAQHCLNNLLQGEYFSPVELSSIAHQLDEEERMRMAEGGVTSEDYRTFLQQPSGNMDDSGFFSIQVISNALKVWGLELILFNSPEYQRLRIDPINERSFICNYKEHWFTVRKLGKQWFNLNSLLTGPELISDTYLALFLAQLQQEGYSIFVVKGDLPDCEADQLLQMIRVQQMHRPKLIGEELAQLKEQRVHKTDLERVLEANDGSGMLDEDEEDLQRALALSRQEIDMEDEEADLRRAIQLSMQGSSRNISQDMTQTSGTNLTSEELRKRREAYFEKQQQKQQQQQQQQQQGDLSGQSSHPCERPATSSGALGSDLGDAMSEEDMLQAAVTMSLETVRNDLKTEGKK
Procedure, shortened: as §1

[3] = target: T2, BAP1 (UniProt Q92560)
T2 sequence (whole entry): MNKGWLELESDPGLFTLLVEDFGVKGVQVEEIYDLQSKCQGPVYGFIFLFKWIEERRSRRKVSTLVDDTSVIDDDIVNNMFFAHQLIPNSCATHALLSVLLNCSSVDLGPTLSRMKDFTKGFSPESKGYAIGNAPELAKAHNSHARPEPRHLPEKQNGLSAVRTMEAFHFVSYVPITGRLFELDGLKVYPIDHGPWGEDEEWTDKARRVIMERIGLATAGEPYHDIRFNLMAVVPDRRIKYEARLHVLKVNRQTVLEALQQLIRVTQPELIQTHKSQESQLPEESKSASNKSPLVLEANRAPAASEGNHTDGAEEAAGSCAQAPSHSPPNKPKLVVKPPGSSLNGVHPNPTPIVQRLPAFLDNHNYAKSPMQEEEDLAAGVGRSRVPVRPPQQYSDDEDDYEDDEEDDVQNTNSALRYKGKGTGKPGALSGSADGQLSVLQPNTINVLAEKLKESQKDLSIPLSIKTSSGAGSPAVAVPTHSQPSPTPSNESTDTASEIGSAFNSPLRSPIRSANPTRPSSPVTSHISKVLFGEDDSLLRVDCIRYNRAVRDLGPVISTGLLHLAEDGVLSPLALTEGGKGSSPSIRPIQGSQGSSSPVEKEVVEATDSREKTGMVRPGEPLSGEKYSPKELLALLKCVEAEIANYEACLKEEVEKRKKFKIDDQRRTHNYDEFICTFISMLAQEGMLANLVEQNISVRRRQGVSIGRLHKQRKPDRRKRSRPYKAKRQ
Procedure, shortened: as §1

[4] = target: EIF3F (UniProt O00303)
Chain of EIF3F (O00303 whole entry): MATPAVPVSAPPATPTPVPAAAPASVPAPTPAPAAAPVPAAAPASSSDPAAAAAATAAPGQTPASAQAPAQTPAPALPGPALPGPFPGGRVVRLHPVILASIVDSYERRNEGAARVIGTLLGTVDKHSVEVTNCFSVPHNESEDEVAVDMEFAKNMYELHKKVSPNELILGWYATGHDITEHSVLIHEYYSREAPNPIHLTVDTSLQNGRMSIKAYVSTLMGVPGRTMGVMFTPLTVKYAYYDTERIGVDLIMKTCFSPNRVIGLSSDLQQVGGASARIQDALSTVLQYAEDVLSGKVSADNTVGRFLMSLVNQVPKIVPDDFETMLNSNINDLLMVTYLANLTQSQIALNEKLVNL
Procedure, shortened: as §1

[5] = target: EIF3H (UniProt O15372)
Chain of EIF3H (O15372 whole entry): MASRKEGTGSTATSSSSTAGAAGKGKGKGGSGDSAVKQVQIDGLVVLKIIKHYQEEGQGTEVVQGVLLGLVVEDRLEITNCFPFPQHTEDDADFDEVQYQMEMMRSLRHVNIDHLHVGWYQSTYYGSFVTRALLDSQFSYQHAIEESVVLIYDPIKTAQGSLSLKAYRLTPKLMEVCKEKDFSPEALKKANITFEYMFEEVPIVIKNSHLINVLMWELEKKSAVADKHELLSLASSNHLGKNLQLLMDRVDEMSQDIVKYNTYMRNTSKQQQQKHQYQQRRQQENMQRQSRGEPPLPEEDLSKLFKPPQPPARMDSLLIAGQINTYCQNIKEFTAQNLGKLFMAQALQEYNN
Procedure, shortened: as §1

[6] = target: T3, FAM105A (UniProt Q9NUU6)
T3 sequence (whole entry): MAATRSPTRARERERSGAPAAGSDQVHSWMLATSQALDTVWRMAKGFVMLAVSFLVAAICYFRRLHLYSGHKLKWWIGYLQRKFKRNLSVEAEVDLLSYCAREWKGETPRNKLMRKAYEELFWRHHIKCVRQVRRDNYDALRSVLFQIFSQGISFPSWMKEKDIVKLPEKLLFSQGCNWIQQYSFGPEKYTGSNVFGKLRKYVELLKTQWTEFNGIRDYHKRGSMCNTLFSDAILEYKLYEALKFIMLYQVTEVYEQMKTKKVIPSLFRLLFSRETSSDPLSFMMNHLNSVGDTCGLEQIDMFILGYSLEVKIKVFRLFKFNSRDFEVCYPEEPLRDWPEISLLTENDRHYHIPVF
Procedure, shortened: as §1

[7] = target: OTUB1 (UniProt Q96FW1)
Chain of OTUB1 (Q96FW1 whole entry): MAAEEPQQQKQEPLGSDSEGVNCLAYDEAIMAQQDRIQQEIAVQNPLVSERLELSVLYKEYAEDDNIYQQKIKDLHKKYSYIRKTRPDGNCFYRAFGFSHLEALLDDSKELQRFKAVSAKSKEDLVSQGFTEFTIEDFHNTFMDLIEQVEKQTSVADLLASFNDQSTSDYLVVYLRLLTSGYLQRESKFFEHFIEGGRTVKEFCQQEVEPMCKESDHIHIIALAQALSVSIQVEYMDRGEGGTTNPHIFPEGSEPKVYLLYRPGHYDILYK
Procedure, shortened: as §1

[8] = target: T4, OTUD4 (UniProt Q01804)
T4 sequence (whole entry): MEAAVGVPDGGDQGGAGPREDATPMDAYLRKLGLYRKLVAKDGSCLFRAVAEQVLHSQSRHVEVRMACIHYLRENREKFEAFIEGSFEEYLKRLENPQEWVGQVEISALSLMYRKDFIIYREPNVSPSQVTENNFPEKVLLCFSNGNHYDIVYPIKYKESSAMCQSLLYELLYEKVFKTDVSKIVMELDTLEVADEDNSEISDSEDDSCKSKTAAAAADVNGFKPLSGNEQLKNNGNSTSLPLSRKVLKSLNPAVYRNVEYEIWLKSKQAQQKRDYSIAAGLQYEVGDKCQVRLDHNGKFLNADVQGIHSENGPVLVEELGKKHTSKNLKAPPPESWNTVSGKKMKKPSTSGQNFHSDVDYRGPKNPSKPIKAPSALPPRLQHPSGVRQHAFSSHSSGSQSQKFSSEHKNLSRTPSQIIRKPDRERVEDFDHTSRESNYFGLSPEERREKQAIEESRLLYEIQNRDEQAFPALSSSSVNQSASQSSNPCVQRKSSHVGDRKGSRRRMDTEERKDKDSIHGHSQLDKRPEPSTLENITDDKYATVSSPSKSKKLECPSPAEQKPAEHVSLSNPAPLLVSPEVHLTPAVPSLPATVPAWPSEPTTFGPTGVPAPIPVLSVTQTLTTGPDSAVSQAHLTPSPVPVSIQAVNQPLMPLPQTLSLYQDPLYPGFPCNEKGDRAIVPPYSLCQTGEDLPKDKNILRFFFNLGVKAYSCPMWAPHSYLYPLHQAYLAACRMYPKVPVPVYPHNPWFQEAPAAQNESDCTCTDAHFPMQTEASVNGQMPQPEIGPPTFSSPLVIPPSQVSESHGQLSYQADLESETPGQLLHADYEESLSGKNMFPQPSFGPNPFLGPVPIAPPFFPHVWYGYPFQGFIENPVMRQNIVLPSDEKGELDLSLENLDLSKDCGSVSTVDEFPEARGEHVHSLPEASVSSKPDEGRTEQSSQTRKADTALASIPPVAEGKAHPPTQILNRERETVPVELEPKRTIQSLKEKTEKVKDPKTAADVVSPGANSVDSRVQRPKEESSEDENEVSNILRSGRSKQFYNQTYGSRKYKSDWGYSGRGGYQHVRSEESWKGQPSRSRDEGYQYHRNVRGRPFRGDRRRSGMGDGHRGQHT
Procedure, shortened: as §1

[9] = target: T5, OTUD5 (UniProt Q96G74)
T5 sequence (whole entry): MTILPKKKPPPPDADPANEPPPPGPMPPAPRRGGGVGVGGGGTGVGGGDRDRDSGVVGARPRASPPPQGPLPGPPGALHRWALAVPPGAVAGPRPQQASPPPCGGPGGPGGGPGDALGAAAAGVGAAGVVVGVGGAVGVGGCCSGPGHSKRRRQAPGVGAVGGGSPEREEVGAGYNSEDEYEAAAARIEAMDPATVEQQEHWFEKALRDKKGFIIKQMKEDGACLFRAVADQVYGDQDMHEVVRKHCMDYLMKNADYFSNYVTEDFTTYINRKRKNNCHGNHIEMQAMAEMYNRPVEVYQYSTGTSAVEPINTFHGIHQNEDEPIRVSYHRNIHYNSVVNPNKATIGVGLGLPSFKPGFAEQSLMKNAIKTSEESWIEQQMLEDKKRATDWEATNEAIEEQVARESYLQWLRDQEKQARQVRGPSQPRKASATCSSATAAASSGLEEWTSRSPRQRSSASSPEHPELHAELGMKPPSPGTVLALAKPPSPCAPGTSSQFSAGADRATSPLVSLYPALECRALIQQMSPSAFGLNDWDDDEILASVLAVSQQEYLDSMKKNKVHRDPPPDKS
Procedure, shortened: as §1

Measured: log2 ratio of Biotin-Ahx-Ub-VS probe labelling

O=C(CCl)Nc1ccc(F)cc1Cl
active: [3] -3.7
inactive: [1] -0.23 | [2] -0.598 | [4] -0.37 | [5] 0.131 | [6] 0.0383 | [7] -0.452 | [8] -0.578 | [9] -0.8
